Bioassay records as filed in PubChem.
A selection: hits, their analogues and other compounds. The true share with any hit is near 17%.
TDP1 inh – TDP1 (human) enzyme inhibition; Q9NUW8; recombinant TDP1, AlphaScreen DNA substrate cleavage; Potency, µM (top dose mostly 130 µM), for the others: at the top dose activity change, negative = inhibition, usual class: inhibitors; hit rate 0.28% among 350,000; AID 485290; note: % is set by controls: 0 for no effect and ±100 for the full control effect; nearly all actives have a fitted effect of over 40% in size
Target sequence (Q9NUW8 whole entry, looked up): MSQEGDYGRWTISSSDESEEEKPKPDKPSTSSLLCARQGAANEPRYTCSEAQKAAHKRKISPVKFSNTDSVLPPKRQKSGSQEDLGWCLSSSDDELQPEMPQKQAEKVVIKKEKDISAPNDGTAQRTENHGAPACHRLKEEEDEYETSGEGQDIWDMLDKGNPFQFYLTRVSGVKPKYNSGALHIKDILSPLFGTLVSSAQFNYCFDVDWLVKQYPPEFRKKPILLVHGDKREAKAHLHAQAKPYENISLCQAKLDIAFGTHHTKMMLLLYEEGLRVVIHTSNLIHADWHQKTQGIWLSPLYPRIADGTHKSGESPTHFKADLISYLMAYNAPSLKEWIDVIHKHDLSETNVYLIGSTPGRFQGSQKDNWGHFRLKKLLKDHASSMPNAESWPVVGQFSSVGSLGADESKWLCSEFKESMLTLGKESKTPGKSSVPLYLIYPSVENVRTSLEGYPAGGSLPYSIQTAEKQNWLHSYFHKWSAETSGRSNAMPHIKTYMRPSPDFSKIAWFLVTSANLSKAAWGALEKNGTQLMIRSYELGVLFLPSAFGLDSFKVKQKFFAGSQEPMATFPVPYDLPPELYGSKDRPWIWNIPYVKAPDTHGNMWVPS
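E. coli-derived human Tdp1, 1 nM final. Cpd preinc 15 min RT; substrate 15 nM final, 5 min RT; AS bead mix 10 ug/ml final, 10 min RT. Signal loss = tyrosine-FITC cleavage. No-enzyme wells = max signal.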
TDP1 cell noCPT – qHTS for Inhibitors of human tyrosyl-DNA phosphodiesterase 1 (TDP1): qHTS in cells in absence of CPT. DT40 Tdp1-/- hTDP1 cells, no CPT, ATP luminescence, 48 h. Potency, µM (series often up to 46.2 µM), without a hit: at the top dose activity change, negative = growth inhibition, most hits filed as inhibitors. hit rate 15% among 420,000; note: % is set by controls: 0 for no effect and ±100 for the full control effect; nearly all actives have a fitted effect of over 55% in size
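Luminescent ATP content (CellTiter-Glo) served as the growth readout. Knockout chicken DT40 cells expressing human TDP1 were exposed to compounds without camptothecin for a minimum 48 hr at 37 °C.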
ClpP mod – qHTS Assay for Activators of ClpP. ATP-dependent Clp protease proteolytic subunit (Bacillus subtilis (strain 168)), P80244. purified B. subtilis ClpP, FRET peptide cleavage, 20 min. Potency, µM (titrated, usually from 57.5 µM), inactives show top-dose activity change, negative = active. hit rate 1.9% among 340,000; active = well fitted falling curve with a large enough effect; inconclusive = small, poorly fitted or top-dose-only effect; inactive = no such curve, though single readings can be large or run the other way; note: the source files actives as falling curves though it sought activators and does not explain the sign; nearly all actives have a fitted effect of over 65% in size
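FRET quenching reversal measured ClpP activation: 10 microg/mL B. subtilis ClpP at pH 8 with the FRET-FV decapeptide, read at 430 nm after 320 nm excitation. The 20-min minus 0-min signal was scaled between DMSO/no-enzyme wells and ADEP (5.8 microM final).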
DT40 TDP1 CPT – growth inhibition of DT40 Tdp1-/-;hTDP1 cells with camptothecin (screen for TDP1 inhibitors) | hit rate 12% among 420,000 | Potency, µM (highest dose often 46.2 µM), for the others: at the highest dose activity change, negative = growth inhibition, hits mostly inhibitors | chicken DT40 Tdp1-/-;hTDP1 cells + 20 nM CPT, ATP luminescence, 48 h; note: % is set by controls: 0 for no effect and ±100 for the full control effect; nearly all actives have a fitted effect of over 55% in size
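Chicken DT40 Tdp1-/- cells complemented with human TDP1, 400 cells/well, exposed to compounds plus 20 nM camptothecin for at least 48 h at 37 C; viability read as ATP content by CellTiter-Glo luminescence.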
Active calls of the source: *; ? = inconclusive; nt = not tested or not shown; ! = not confirmed by another sample; [ ] = remark or other dose. Unless noted, calls come from the whole dose curve; as a rule, active = well fitted curve in the direction sought with a large enough effect; inconclusive = small, poorly fitted or top-dose-only effect, or another doubt; inactive = no such curve, though single readings can be large; an effect the other way counts as inactive or inconclusive. Potency is the fitted concentration of half-maximal effect.

SMILES	TDP1 inh	TDP1 cell noCPT	ClpP mod	DT40 TDP1 CPT
COc1ccc(-c2nc3sc(CCNC(=O)c4ccc(Br)o4)c(C)n3n2)cc1	8%	16µM*	-2%	16µM*
CCOc1ccc(/C=C/C(=O)Nc2ccc3[nH]c(=O)[nH]c3c2)cc1	1%	5%	-3%	16%
Cc1cc(C)c2c(-n3cccc3)c(NC(=O)OC(C)C)sc2n1	4%	21µM*	-8%	18µM*
C[C@H](CO)N1C[C@H](C)[C@H](CN(C)S(C)(=O)=O)OCc2ccccc2-c2c(n(C)c3ccccc23)C1=O	nt	-23%	0%	-21%
COc1ccc(-c2c(=O)n(OCc3nc4ccccc4[nH]3)c3ccccc3[n+]2[O-])cc1	3%	?	nt	0%
Nc1ncc(Br)cc1S(=O)(=O)Nc1cc(C(F)(F)F)cc(C(F)(F)F)c1	2%	18µM*	nt	?
O=C1N(c2ccccc2C(F)(F)F)O[C@@]1(c1ccccc1)C1CCCCC1	-15%	?	-7%	13µM*
CC(C)Oc1ccc(CNC(=O)CCn2c(=O)c3cccn3c3ccc(F)cc32)cc1	6%	?	-10%	?
COCCC1CCCCN1Cc1nc(N2CCCCC2)c2cc(OC)c(OC)cc2n1 (centres undefined)	nt	-23%	nt	-6%[9.04 µM]
CC(C)CNC(=O)c1cccc2c(-c3cccnc3)coc12	nt	-18%	-19%	-20%
O=C1c2ccccc2C(=O)C1c1ccc(Cl)cc1	8%	2%	2%	3%
COc1cccc(CC2(CO)CCCN(Cc3cn(C)c4ccccc34)C2)c1 (centres undefined)	4%	23µM*	-3%	21µM*
COCCn1c(-c2ccc3ccccc3c2)nc2c1c(=O)[nH]c(=O)n2CC(C)C	5%	23µM*	nt	?
Cc1ccc(C)c(Cn2nnc3c(=O)[nH]c(C4CCN(C(=O)c5ccco5)CC4)nc32)c1	14%	?	nt	21µM*
Cc1ccc(S(=O)(=O)Nc2cc(C(C(=O)OC(C)C)C(=O)C(F)(F)F)c(O)c3ccccc23)c(C)c1 (centres undefined)	8%	?	0%	?
Cc1ccccc1OCC(=O)Nc1ccc(-c2nc3ccccc3o2)cc1	-3%	nt	4%	nt
O=C(CSC1=Nc2ccccc2C2=NC(c3ccccc3)C(=O)N12)NC1CCCCC1 (centres undefined)	-2%	-14%	11µM*	-9%
Cc1cccc(C)c1NC(=O)C(C)c1ccc(-c2ccccc2)c(F)c1 (centres undefined)	0%	16µM*	0%	23µM*
Cc1nn(-c2ccc3nnc(C)n3n2)c(C)c1CCC(=O)Nc1ccc(OC(F)(F)F)cc1	7%	23µM*	3%	12µM*
O=C(Cc1cccs1)NCCS(=O)(=O)N1CCN(c2ccccc2)CC1	nt	?	1%	-27%
CNC(=S)Nc1ccc(N2CCN(c3ccc(C(F)(F)F)cn3)CC2)nc1	-3%	26µM*	nt	?
CCOC(=O)c1c(C)[nH]c(C)c1S(=O)(=O)N(C)CC(=O)N1CCN(c2cccc(Cl)c2)CC1	4%	?	-2%	?
O=c1c2ccccc2c(=O)n(Cc2ccccc2)n1Cc1ccccc1	0%	-18%	-28%	6%
O=C(CSc1nc2ccccc2c(=O)[nH]1)Nc1ccccc1C(F)(F)F	2%	?	0%	?
CCOC(=O)C1CCCCN1S(=O)(=O)c1ccc2c(c1)CC(C)N2C(=O)C1CCC1 (centres undefined)	1%	9.2µM*	2%	23µM*
SMILES	TDP1 inh	TDP1 cell noCPT	ClpP mod	DT40 TDP1 CPT
CC1(C)CCC[C@@]2(C)CC=C(C(=O)O)[C@@H]3C[C@]312	nt	-12%	-1%	0%
COc1ccc(O[C@@H]2O[C@H](COC(C)=O)[C@@H](OC(C)=O)[C@H](OC(C)=O)[C@H]2NC(C)=O)cc1	-3%	3%	1%	4%
COc1ccc(C)cc1NC(=O)C(=O)NCC(c1cccnc1)N1CCN(c2ccccc2F)CC1 (centres undefined)	1%	18µM*	-1%	?
CC[C@]12c3[nH]c4ccccc4c3CCN1C(=O)C(CC(=O)NCc1cccc(C(F)(F)F)c1)C[C@@H]2C(=O)N1CCN(C(=O)C2CC2)CC1 (some centres undefined)	0%	23µM*	1%	?
Cc1ccc(C)c(NC(=O)CSc2nnc(CCCCCNC(=O)OC(C)(C)C)o2)c1	0%	?	1%	?
COc1ccc(OC)c(S(=O)(=O)N2CCC(C(=O)N3CCc4ccccc4C3)CC2)c1	11%	23µM*	-2%	?
CSc1cccc(NC(=O)c2ccc(CN3CCc4ccccc4C3)cc2)c1	nt	-49%	nt	?
CN(CC(=O)NC(=O)NCc1ccccc1)Cc1ccc(Cl)c(Cl)c1	4%	29µM*	2%	21µM*
Cc1ccc(-n2ncc3c(SCc4ccccn4)ncnc32)c(C)c1	4%	16µM*	-2%	?
COc1cc(=O)n2c(c1C(=O)N(C)Cc1nonc1C)CCN(Cc1cccc(Cl)c1)CC2	nt	-13%	nt	4%[9.04 µM]
CSc1ccc(S(=O)(=O)NCC(=O)OCC(=O)N2CCCCC2C)cc1[N+](=O)[O-] (centres undefined)	-2%	2%	-1%	6%
C#CCOCCOCCOCCNc1nc(N2CCN(C(=O)[C@H](Cc3cc4ccccc4[nH]3)n3cc([C@@H](N)CC(C)C)nn3)CC2)nc(N2CCN(C(=O)[C@H](Cc3cc4ccccc4[nH]3)n3cc([C@@H](N)CC(C)C)nn3)CC2)n1	10%	?	-1%	?
Cc1cc(C)nc(S/C=C/C(=O)c2ccccc2F)n1	4%	3.7µM*	35µM*	2.1µM*
CCCCC/C(=N\NC(=O)CCC(=O)NCc1ccccc1)c1ccccc1	8%	?	2%	?
C/C(=N\n1c(C)nc2ccccc2c1=O)c1ccc(N)cc1	nt	18µM*	1%	?
O=C(Cc1ccc(NC(=O)N2CCSc3ncccc32)cc1)NCCc1ccccc1	3%	-25%	?	?
C=CCC[C@@H](Cc1ccc(F)cc1)C(=O)OC[C@H](Cc1c[nH]c2ccccc12)NC(=O)[C@H](CC=C)CC(=O)N(CCO)Cc1ccccc1	4%	21µM*	-3%	15µM*
Cc1ccc(NC(=O)N2CCCCCC2)cc1C	0%	24%	0%	-2%
COc1ccc(Nc2nc(N3CCCCC3)nc(N3CCCCC3)n2)c(OC)c1	2%	-25%	1%	-12%
O=S(=O)(CCOc1ccccc1)c1nc2ccccc2[nH]1	-3%	23µM*	-2%	?
COc1ccc(CNC(=O)/C=C/c2ccc(S(=O)(=O)N3CCOCC3)cc2)cc1	2%	?	nt	-16%
O=c1c(-c2cccc(Cl)c2)nc2cncnc2n1Cc1ccccc1Cl	nt	11%	nt	22%
O=C(NNC(=O)c1ccco1)c1csc(N2CCOCC2)n1	nt	-3%	1%	1%
COc1ccccc1C(=O)c1c(N)c(-c2nc(-c3ccccc3)cs2)c2ccccn12	0%	21µM*	1%	18µM*
COc1ccc(-c2c(-c3cc(OC)cc(OC)c3)n(C)c3ccc(-c4cnc(OC)nc4)cc23)cc1	5%	18µM*	?	21µM*
c1csc(C2=NNC(=NC3CCCCC3)SC2)c1	8%	23µM*	nt	?
Cc1sc(=NC(=O)c2ccco2)n(C)c1-c1ccc(F)cc1	4%	16µM*	-29%	?
